A short description of assay [1]: BSK_3C_SRB: Viability Assessment in the BioMAP Diversity Plus: 3C Assay (AID 2283023).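 Note: fitted both ways against DMSO so a hit may be signal rise or drop.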 The conditions noted are these: primary human endothelial cells (HUVEC). The essentials:
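Cells were dosed with chemical, cultured 24 h, fixed with 10% TCA, stained with 0.1% SRB and read at 560 nm. Human umbilical vein endothelium was used; DMSO served as negative control and baseline.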

Read-out in assay [2]: Pselectin, SELP (gene 6403)
The assay can be described thus: BSK_4H_Pselectin: BioMAP Diversity Plus: 4H Assay for Pselectin Biomarker Activity (AID 2283026). The settings on record: primary human endothelial cells (HUVEC); actives raise or lower the signal. The method, boiled down:
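Endothelial primary cells (human umbilical vein) are dosed, incubated 24 h, and assayed for surface P-selectin by ELISA; responses in either direction are fitted relative to the DMSO negative control.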

The nature of assay [3]: BSK_4H_SRB: Viability Assessment in the BioMAP Diversity Plus: 4H Assay (AID 2283027).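 For AC50: curves fitted both ways versus DMSO so AC50 may be loss or gain.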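 Note: cells exposed to compound for 24 h before staining.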 The conditions noted are these: primary human endothelial cells (HUVEC). The essentials: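 HUVEC, 24 h post-dose; 10% TCA fix, 0.1% SRB stain, A560 nm. Total protein = overt cytotoxicity, parallel to biomarker read. Bidirectional fit vs DMSO baseline.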
Read-out in assay [4]: Urokinase-type plasminogen activator receptor (uPAR), PLAUR (gene 5329)
The assay can be described thus: BSK_4H_uPAR: BioMAP Diversity Plus: 4H Assay for Urokinase-type plasminogen activator receptor (uPAR) Biomarker Activity (AID 2283030). The settings on record: primary human endothelial cells (HUVEC); actives raise or lower the signal. The method, boiled down:
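Chemicals are dosed onto human vascular endothelial primary cells (umbilical vein). After 24 h, uPAR is read by ELISA. Gain or loss of signal is fitted relative to DMSO.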

Read-out in assay [5]: Plasminogen activator inhibitor-1 (PAI1), SERPINE1 (gene 5054)
The assay can be described thus: BSK_BE3C_PAI1: BioMAP Diversity Plus: BE3C Assay for Plasminogen activator inhibitor-1 (PAI1) Biomarker Activity (AID 2283037). The settings on record: primary human bronchial epithelial cells; actives raise or lower the signal. The method, boiled down: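 Values derive from bidirectional fitting against DMSO baseline of PAI-1 levels, measured by ELISA in human bronchial epithelial cells 24 h after compound addition.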

Read-out in assay [6]: Tissue plasminogen activator (tPA), PLAT (gene 5327)
Put plainly: BSK_BE3C_tPA: BioMAP Diversity Plus: BE3C Assay for Tissue plasminogen activator (tPA) Biomarker Activity (AID 2283041).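 Note: tPA level quantified by ELISA one day after compound addition.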 The settings on record: primary human bronchial epithelial cells; actives raise or lower the signal. The essentials: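 Gain- or loss-of-signal in tPA, measured by ELISA, derived by bidirectional fitting against DMSO. Cells: human primary bronchial epithelial; read at 24 h after chemical dosing.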

Read-out in assay [7]: Macrophage colony-stimulating factor (MCSF), CSF1 (gene 1435)
Put plainly: BSK_CASM3C_MCSF: BioMAP Diversity Plus: CASM3C Assay for Macrophage colony-stimulating factor (MCSF) Biomarker Activity (AID 2283044).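 Note: M-CSF protein amount quantified by ELISA after 24 h exposure.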 The settings on record: primary human coronary artery smooth muscle cells; actives raise or lower the signal.

Assay [8] can be described thus: BSK_CASM3C_SRB: Viability Assessment in the BioMAP Diversity Plus: CASM3C Assay (AID 2283050).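 Note: total protein by SRB staining as cytotoxicity measure in parallel cultures.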 The settings on record: primary human coronary artery smooth muscle cells.
Read-out in assay [9]: Thrombomodulin, THBD (gene 7056)
Put plainly: BSK_CASM3C_Thrombomodulin: BioMAP Diversity Plus: CASM3C Assay for Thrombomodulin Biomarker Activity (AID 2283051).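 Note: thrombomodulin protein level measured by ELISA 24 h after dosing.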 The settings on record: primary human coronary artery smooth muscle cells; actives raise or lower the signal.

Read-out in assay [10]: Vascular cell adhesion molecule 1 (VCAM1), VCAM1 (gene 7412)
Put plainly: BSK_CASM3C_VCAM1: BioMAP Diversity Plus: CASM3C Assay for Vascular cell adhesion molecule 1 (VCAM1) Biomarker Activity (AID 2283055).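 Note: VCAM-1 protein level quantified by ELISA on the cells.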 The settings on record: primary human coronary artery smooth muscle cells; actives raise or lower the signal.

Read-out in assay [11]: TIMP metallopeptidase inhibitor 2 (TIMP2), TIMP2 (gene 7077)
Put plainly: BSK_KF3CT_TIMP2: BioMAP Diversity Plus: KF3CT Assay for TIMP metallopeptidase inhibitor 2 (TIMP2) Biomarker Activity (AID 2283071). The conditions noted are these: primary human keratinocytes with fibroblasts; actives raise or lower the signal. The essentials:
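Chemicals were dosed onto human skin primary co-cultures of keratinocytes and foreskin fibroblasts, and TIMP-2 was measured by ELISA after 24 hours. Activity in either direction was fitted relative to DMSO.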

Read-out in assay [12]: Interleukin-1 alpha (IL1a), IL1A (gene 3552)
The assay can be described thus: BSK_LPS_IL1a: BioMAP Diversity Plus: LPS Assay for Interleukin-1 alpha (IL1a) Biomarker Activity (AID 2283080). The settings on record: primary human HUVEC with PBMC; actives raise or lower the signal. The essentials:
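Measured: IL-1 alpha via ELISA at 24 h in LPS-activated human umbilical vein endothelium–PBMC co-culture. Baseline: DMSO, bidirectional fitting.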

Read-out in assay [13]: Monocyte Chemoattractant Protein-1 (MCP1), CCL2 (gene 6347)
Put plainly: BSK_LPS_MCP1: BioMAP Diversity Plus: LPS Assay for Monocyte Chemoattractant Protein-1 (MCP1) Biomarker Activity (AID 2283081).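 For AC50: secreted MCP-1 protein quantified by ELISA in culture supernatant.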 The conditions noted are these: primary human HUVEC with PBMC; actives raise or lower the signal. The method, boiled down:
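LPS-stimulated HUVEC/PBMC co-culture; chemical, 24 h; MCP-1 by ELISA; bidirectional fit vs DMSO; cytotoxicity via SRB (0.1% stain, 10% TCA fix, 560 nm) in parallel wells.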

A short description of assay [14]: BSK_LPS_PGE2: BioMAP Diversity Plus: LPS Assay for Prostaglandin E2 (PGE2) Biomarker Activity (AID 2283082).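 For AC50: secreted prostaglandin E2 measured by ELISA in LPS-stimulated co-culture.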 The conditions noted are these: primary human HUVEC with PBMC; actives raise or lower the signal. The essentials:
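Compounds were added to the LPS co-culture of endothelium and PBMC, and PGE2 was measured by ELISA after 24 h. Responses in either direction were fitted with DMSO as baseline.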

Read-out in assay [15]: CD38, CD38 (gene 952)
Put plainly: BSK_SAg_CD38: BioMAP Diversity Plus: SAg Assay for CD38 Biomarker Activity (AID 2283087). The settings on record: primary human HUVEC with PBMC; actives raise or lower the signal. The method, boiled down: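 CD38 quantified by ELISA (fluorescence) in a superantigen-activated endothelial cell–PBMC co-culture at 24 h post-dose. Activity fitted in both directions relative to DMSO; parallel SRB and Alamar Blue cytotoxicity read-outs.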

Read-out in assay [16]: CD69, CD69 (gene 969)
Put plainly: BSK_SAg_CD69: BioMAP Diversity Plus: SAg Assay for CD69 Biomarker Activity (AID 2283089).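 For AC50: cell surface CD69 protein quantified by ELISA with fluorescence detection.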 The conditions noted are these: primary human HUVEC with PBMC; actives raise or lower the signal. The method, boiled down: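 HUVEC co-cultured with PBMC were dosed with chemical, and CD69 was measured by ELISA with fluorescence read-out 24 h later. Bidirectional curve fitting used DMSO as negative control and activity baseline.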

Read-out in assay [17]: E-selectin (Homo sapiens) (UniProt P16581)
Put plainly: BSK_SAg_Eselectin: BioMAP Diversity Plus: SAg Assay for Eselectin Biomarker Activity (AID 2283091). The conditions noted are these: primary human HUVEC with PBMC; actives raise or lower the signal. The essentials:
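Primary human endothelial cells and peripheral blood mononuclear cells were co-cultured and exposed to chemical for 24 hours. E-selectin levels were then quantified by ELISA, with bidirectional curve fitting normalised to DMSO controls.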

Read-out in assay [18]: Monokine induced gamma interferon (MIG), CXCL9 (gene 4283)
Put plainly: BSK_SAg_MIG: BioMAP Diversity Plus: SAg Assay for Monokine induced gamma interferon (MIG) Biomarker Activity (AID 2283092). The conditions noted are these: primary human HUVEC with PBMC; actives raise or lower the signal. The essentials: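 HUVEC plus human PBMC co-culture, chemicals dosed and MIG (CXCL9) quantified by ELISA at 24 h. Bidirectional curve fitting against DMSO as negative control and baseline, so both gain and loss of signal count as activity.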

Assay [19] in a line: BSK_SAg_Proliferation: Cell Proliferation Assessment in the BioMAP Diversity Plus: SAg Assay (AID 2283095).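 Note: relative cell number as total protein by SRB absorbance in sub-confluent culture.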 The conditions noted are these: primary human HUVEC with PBMC. The method, boiled down:
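Absorbance of sulforhodamine B at 560 nm reports total protein in a human vascular endothelial/PBMC co-culture after 96 h chemical exposure. Gain or loss of signal is fitted in both directions against DMSO.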

The target in assay [20] is Estrogen receptor (Homo sapiens) (UniProt P03372). Put plainly: ATG_ERa_TRANS: Attagene TRANS-FACTORIAL HepG2 Assay for human Estrogen Receptor alpha (ERa) (AID 2282970; active = hit-call score of the fitted dose curve at least 0.9, where 1 is the maximum). The settings on record: HepG2 Attagene TRANS ERa GAL4 reporter, mRNA. The method, boiled down:
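Transfected HepG2 cells carrying GAL4-UAS-driven reporter units were dosed for 24 hours. Total RNA was reverse-transcribed, reporter sequences PCR-amplified, FAM-labelled, HpaI-digested and resolved by capillary electrophoresis. Increases over DMSO control defined activity.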

Results filed as inconclusive are left out. Some structures have more than one record in an assay (separate samples or runs), and their calls can disagree. The source made the active and inactive calls. Rule for the calls, unless noted: active = hit-call score of the fitted dose curve at least 0.9, where 1 is the maximum; inactive = score below 0.9.

In PubChem BioAssay (EPA / NIEHS) one finds outcome and AC50 data, which are given here for seven compounds.

E-selectin (Homo sapiens), sequence (P16581 whole entry, looked up): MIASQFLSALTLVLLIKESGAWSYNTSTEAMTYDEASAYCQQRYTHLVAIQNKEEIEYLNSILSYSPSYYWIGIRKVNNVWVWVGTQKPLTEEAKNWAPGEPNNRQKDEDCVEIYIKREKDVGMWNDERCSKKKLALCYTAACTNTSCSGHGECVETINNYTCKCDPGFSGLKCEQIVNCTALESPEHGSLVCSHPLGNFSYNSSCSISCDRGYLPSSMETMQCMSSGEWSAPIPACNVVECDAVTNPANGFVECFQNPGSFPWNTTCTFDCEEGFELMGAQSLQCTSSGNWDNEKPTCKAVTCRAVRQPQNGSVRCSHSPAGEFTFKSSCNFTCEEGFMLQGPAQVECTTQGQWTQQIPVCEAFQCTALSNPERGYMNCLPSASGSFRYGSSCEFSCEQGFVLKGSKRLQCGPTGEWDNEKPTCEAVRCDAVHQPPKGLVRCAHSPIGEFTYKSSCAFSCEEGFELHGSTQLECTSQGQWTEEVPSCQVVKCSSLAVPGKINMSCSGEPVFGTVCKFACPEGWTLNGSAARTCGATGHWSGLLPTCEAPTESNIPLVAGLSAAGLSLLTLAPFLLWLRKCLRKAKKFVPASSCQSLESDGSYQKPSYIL
Estrogen receptor (Homo sapiens), sequence (P03372 whole entry, looked up, the tested form may be a part): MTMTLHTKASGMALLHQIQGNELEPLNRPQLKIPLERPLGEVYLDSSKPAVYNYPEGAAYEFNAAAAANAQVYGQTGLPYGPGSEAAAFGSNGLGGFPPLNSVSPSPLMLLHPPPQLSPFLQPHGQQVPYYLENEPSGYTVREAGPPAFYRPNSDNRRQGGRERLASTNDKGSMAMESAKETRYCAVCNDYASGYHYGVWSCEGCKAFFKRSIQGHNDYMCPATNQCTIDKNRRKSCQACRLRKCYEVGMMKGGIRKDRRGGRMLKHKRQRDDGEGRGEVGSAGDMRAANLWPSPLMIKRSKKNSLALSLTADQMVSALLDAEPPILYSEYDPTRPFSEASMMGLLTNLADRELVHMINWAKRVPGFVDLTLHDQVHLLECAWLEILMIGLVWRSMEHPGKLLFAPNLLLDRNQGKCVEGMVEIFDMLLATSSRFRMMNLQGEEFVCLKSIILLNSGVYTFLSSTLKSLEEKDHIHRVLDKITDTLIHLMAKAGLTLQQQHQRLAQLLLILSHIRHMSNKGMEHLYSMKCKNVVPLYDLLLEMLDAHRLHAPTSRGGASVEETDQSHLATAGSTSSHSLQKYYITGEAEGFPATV

The AC50 is the midpoint of the concentration-response curve, whichever way the signal moves. Consider `COc1ccc(CO)cc1`, for which the outcome in assay [1], in assay [2], in assay [3], in assay [4], in assay [5] and in assay [6] was inactive. The result in assay [7], in [8], in [9], in assay [10], in assay [11] and in assay [12] was inactive. For the same compound, the result in [13], in assay [14], in assay [15], in assay [16], in assay [17] and in assay [18] was inactive. Besides, the result in assay [19] was inactive. Further, in [5], the AC50 is 0.308 µM (active).

In the case of `COc1ncc(F)c2nc(S(=O)(=O)Nc3c(F)cccc3F)nn12`, the outcome in assay [20] was inactive.

Take `O=S(=O)(c1ccccc1)c1ccccc1`: the result in assay [1], in assay [2], in [3], in [4], in assay [5] and in assay [6] was inactive. Besides, the outcome in assay [7], in assay [8], in assay [9], in assay [10], in assay [11] and in [12] was inactive. For the same compound, the result in assay [13], in [14], in assay [15], in [16], in [17] and in assay [18] was inactive. For the same compound, in [19], the outcome was inactive.

Regarding `O=C(CCl)c1ccccc1`, the AC50 in assay [1] is 20 µM (active); in assay [2], 3.29 µM (active); in assay [3] it was 14.3 µM (active); in assay [4] it was 9.98 µM (active); in [7], 12.9 µM (active); in assay [8], 12.2 µM (active). For the same compound, the AC50 is 7.45 µM (active) in assay [10]; 36.4 µM (active) in assay [11]; 3.72 µM (active) in assay [12]; 6.34 µM (active) in assay [13]; 5.38 µM (active) in assay [14]; 4.55 µM (active) in assay [15]. Further, the AC50 in assay [16] was 6.19 µM (active); in assay [17], 3.31 µM (active); in assay [18] it was 8.77 µM (active); in [19] it was 1.06 µM (active). In addition, the outcome in assay [5], in [6] and in assay [9] was inactive.

As for `CNC(=O)Oc1cc(C)c(SC)c(C)c1`, the AC50 was 8.61 µM (active) in assay [20]; 20 µM (active) in assay [1]; 13.3 µM (active) in assay [7]; 10.1 µM (active) in assay [8]; 20 µM (active) in assay [10]; 11.8 µM (active) in assay [14]. Moreover, the result in [2], in assay [3], in [4], in [5], in assay [6] and in assay [9] was inactive. The result in assay [11], in assay [12], in assay [13], in assay [15], in assay [16] and in assay [17] was inactive. The outcome in assay [18] and in [19] was inactive.

Turning to `C=CC(=O)OCC(CC)CCCC` (centres undefined), the result in [1], in assay [2], in assay [3], in assay [4], in assay [5] and in assay [6] was inactive. Also, the result in assay [7], in assay [9], in [11], in assay [12], in [14] and in assay [15] was inactive. Also, the result in assay [16], in assay [17], in assay [18] and in assay [19] was inactive. Further, the AC50 is 31.7 µM (active) in assay [8], 20 µM (active) in assay [10] and 0.016 µM (active) in assay [13].

For `O=C(O)COc1ccccc1`, the outcome in assay [20] was inactive.
